# The source made the active and inactive calls.
# Tests used:
# [1] = tested on: Plasmodium falciparum Sir2 (PF13_0152, Sir2A); experiment: Plasmodium falciparum Sir2A binding compounds – biochemical, small-molecule microarray, 635 nm fluorescence, primary screen (AID 1098); conditions: fluorescence 635 nm, higher = more signal;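 also: score merges spot fluorescence intensity with its signal-to-noise ratio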
# [2] = probe aDKK1 binding to arrayed compounds – biochemical, biotinylated probe, 635/667 nm fluorescence, primary screen (AID 1099); conditions: small-molecule microarray, higher = more signal;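 also: score merges 667nm spot fluorescence with signal to noise across triplicate slides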
# [3] = probe aCHRDL2 binding to arrayed compounds – biochemical, biotinylated probe, 635/667 nm fluorescence, primary screen (AID 1100); conditions: small-molecule microarray, higher = more signal
# [4] = change in splice reporter luminescence, either direction, cell-based, HEK293, spliceosome inhibition project, primary screen (AID 1101); conditions: HEK293 splicing luciferase reporter, 24 h, higher = more signal, called active from +8 up or from −8 down;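 also: HEK293 cells carrying a splicing-competent luciferase reporter gene; test concentration not given here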
# [5] = target: Fibroblast growth factor 10 (Homo sapiens) (UniProt O15520); experiment: compounds binding fibroblast growth factor 10 – biochemical, small-molecule microarray, 635 nm fluorescence, primary screen (AID 1102); conditions: FGF10 binding, fluorescence 635 nm, higher = more signal
# Fibroblast growth factor 10 (Homo sapiens), sequence (O15520 whole entry, looked up): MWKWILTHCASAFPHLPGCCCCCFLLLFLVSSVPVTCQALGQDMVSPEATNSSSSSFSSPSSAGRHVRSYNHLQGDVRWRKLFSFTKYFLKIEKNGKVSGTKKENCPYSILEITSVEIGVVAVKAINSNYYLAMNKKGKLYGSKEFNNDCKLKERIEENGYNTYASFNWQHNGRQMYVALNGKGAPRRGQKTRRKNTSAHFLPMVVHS
# [6] = tested on: glycogen synthase kinase-3 (GSK3A per assay name; protocol says GSK3B); experiment: compounds binding glycogen synthase kinase-3 – biochemical, small-molecule microarray, 635 nm fluorescence, GSK3A, primary screen (AID 1103); conditions: fluorescence 635 nm, higher = more signal; also: the record names both GSK3A and GSK3B
# [7] = target: Epidermal growth factor receptor (Homo sapiens) (UniProt P00533); experiment: compounds binding epidermal growth factor receptor – biochemical, small-molecule microarray, 635 nm fluorescence, primary screen (AID 1104); conditions: EGFR binding, higher = more signal;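 also: score merges 667 nm emission intensity with spot signal to noise over triplicate slides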
# Epidermal growth factor receptor (Homo sapiens), sequence (P00533 whole entry, looked up): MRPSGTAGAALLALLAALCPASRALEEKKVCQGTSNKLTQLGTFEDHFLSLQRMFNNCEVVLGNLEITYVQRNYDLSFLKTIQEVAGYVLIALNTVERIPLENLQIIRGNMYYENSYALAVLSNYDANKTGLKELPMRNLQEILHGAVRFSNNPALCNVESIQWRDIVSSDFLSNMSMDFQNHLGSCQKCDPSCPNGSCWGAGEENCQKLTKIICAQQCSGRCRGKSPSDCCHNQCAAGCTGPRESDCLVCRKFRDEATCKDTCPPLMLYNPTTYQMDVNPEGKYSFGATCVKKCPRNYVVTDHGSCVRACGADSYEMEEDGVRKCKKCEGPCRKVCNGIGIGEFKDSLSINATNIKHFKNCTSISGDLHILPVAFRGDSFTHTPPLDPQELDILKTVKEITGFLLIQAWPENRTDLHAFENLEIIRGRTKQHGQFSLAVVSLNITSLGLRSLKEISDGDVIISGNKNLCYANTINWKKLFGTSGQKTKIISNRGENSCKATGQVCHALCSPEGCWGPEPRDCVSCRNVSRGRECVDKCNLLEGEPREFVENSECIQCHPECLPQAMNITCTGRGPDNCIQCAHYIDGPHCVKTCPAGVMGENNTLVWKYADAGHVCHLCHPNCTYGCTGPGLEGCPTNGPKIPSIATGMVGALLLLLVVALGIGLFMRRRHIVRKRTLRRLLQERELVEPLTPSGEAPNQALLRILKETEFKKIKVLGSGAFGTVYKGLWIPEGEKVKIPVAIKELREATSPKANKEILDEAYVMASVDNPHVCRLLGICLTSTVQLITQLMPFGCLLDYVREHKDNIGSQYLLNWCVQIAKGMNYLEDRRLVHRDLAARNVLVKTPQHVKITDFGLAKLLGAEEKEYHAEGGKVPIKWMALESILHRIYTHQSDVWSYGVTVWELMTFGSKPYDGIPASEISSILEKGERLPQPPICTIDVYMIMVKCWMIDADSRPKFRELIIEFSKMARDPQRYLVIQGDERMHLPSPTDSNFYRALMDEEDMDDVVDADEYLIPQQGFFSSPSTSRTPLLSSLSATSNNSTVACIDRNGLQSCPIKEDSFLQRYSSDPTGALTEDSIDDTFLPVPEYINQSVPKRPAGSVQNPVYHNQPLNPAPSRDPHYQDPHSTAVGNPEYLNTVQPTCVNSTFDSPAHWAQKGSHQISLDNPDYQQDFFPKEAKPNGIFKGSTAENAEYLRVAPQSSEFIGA
# [8] = target: Follistatin-related protein 3 (Homo sapiens) (UniProt O95633); experiment: compounds binding follistatin-related protein 3 – biochemical, small-molecule microarray, 635 nm fluorescence, primary screen (AID 1105); conditions: FSTL3 binding, higher = more signal;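 also: score merges emission near 667 nm and signal to noise per printed spot across three slides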
# Follistatin-related protein 3 (Homo sapiens), sequence (O95633 whole entry, looked up): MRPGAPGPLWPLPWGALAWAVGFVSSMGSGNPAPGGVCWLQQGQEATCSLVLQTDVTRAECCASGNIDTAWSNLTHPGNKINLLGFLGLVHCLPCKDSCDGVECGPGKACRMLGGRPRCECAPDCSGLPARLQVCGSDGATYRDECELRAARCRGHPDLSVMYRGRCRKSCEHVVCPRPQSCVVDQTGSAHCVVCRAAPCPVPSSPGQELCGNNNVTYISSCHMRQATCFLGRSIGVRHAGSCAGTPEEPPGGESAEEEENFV
# [9] = target: Dickkopf-related protein 1 (Homo sapiens) (UniProt O94907); experiment: small molecules binding DKK1 protein – biochemical, small-molecule microarray, 635 nm fluorescence scan, primary screen (AID 1106); conditions: higher = more signal;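 also: score merges emission near 667 nm with signal to noise over three replicate slides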
# Dickkopf-related protein 1 (Homo sapiens), sequence (O94907 whole entry, looked up): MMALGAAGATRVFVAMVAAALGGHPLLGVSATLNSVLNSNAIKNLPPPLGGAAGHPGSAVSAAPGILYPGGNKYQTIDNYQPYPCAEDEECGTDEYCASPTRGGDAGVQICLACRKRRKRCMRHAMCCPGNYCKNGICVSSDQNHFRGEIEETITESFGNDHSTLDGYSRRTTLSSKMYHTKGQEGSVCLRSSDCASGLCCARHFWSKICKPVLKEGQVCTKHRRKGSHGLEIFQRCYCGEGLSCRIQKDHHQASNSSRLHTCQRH
# [10] = tested on: Inhibin beta A chain (activin A); experiment: small molecules binding activin A – biochemical, small-molecule microarray, 635 nm fluorescence scan, primary screen (AID 1107); conditions: INHBA, higher = more signal;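 also: mouse activin A protein probed at 4.33 µg/mL on printed slides; score merges bound-protein fluorescence near 667 nm with spot signal-to-noise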
# [11] = tested on: Human papillomavirus type 1a protein E7 (residues 44-93); experiment: small molecules binding HPV E7 44-93 – biochemical, small-molecule microarray, residues 44-93, 635 nm fluorescence, primary screen (AID 1108); conditions: fluorescence 635 nm, higher = more signal;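 also: E7 fragment applied at 1 µg/mL in TBST for 1 h at 4 C; score combines spot fluorescence with its signal to noise ratio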
# [12] = hepatitis C replication reporter changes, two-sided – Huh7 cells, luciferase reporter, HCV replication inhibitor project, primary screen (AID 1109); conditions: Huh7 HCV replicon luciferase reporter, 48 h; higher = more signal;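 also: huh7 hepatoma cells harbouring a luciferase neomycin HCV replicon reporter; luciferase luminescence as measure of HCV replicon replication; test concentration not given here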
# [13] = target: Left-right determination factor 2 (Homo sapiens) (UniProt O00292); experiment: small molecules binding LEFTY2 protein – biochemical, small-molecule microarray, 635 nm fluorescence scan, primary screen (AID 1110); conditions: higher = more signal
# Left-right determination factor 2 (Homo sapiens), sequence (O00292 whole entry, looked up): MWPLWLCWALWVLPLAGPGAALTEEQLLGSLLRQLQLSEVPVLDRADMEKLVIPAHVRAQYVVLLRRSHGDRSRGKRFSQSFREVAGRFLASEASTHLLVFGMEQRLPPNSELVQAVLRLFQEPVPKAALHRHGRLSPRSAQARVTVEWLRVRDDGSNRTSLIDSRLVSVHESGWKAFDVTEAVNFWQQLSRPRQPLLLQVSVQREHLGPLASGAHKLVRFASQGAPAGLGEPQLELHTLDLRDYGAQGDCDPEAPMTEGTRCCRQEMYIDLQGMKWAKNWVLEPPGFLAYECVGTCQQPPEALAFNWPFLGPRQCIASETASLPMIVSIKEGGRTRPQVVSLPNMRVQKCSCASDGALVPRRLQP
# [14] = target: Calmodulin-1 (Homo sapiens) (UniProt P0DP23); experiment: small molecules binding calmodulin-1 with EGTA – biochemical, small-molecule microarray, Cy5-labelled CALM1, profiling panel (AID 1111); conditions: Cy5-CALM1 binding fluorescence, higher = more signal;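 also: labelled calmodulin applied in Tris saline Tween buffer holding calcium plus EGTA and DTT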
# [15] = target: Calmodulin-1 (Homo sapiens) (UniProt P0DP23); experiment: small molecules binding Ca-loaded calmodulin-1 – biochemical, small-molecule microarray, Cy5-labelled CALM1, plus calcium, artefact control for SMM control-protein annotation, profiling panel (AID 1112); conditions: Cy5-CALM1 binding fluorescence, higher = more signal;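 also: score merges spot fluorescence with signal to noise from triplicate slides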
# [16] = probe aWnt5a binding to arrayed compounds – biochemical, biotinylated probe, 635/667 nm fluorescence, primary screen (AID 1113); conditions: small-molecule microarray, higher = more signal;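 also: score merges 667 nm fluorescence intensity with signal-to-noise per printed feature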
# [17] = probe aShh binding to arrayed compounds – biochemical, biotinylated probe, 635/667 nm fluorescence, primary screen (AID 1114); conditions: small-molecule microarray, higher = more signal;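 also: probe is biotin-labelled aShh protein from a stem cell growth factor screen; measures binding of labelled protein to compounds printed on the slide; score merges feature fluorescence at 667 nm with signal-to-noise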
# [18] = probe aNog binding to arrayed compounds – biochemical, biotinylated probe, 635/667 nm fluorescence, primary screen (AID 1115); conditions: small-molecule microarray, higher = more signal;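 also: probe is biotinylated aNog protein used at 0.15 µg/mL for 1 h at 4 C; z-score combines 667 nm fluorescence of each spot with its signal to noise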
# [19] = target: Torsin-1A-interacting protein 1 (Homo sapiens) (UniProt Q5JTV8); experiment: compound microarray binding of lysate hLAP1 – cell lysate, small-molecule microarray, COS7 lysate, 635/667 nm fluorescence, primary screen (AID 1116); conditions: 635 nm fluorescence, higher = more signal
# Torsin-1A-interacting protein 1 (Homo sapiens), sequence (Q5JTV8 whole entry, looked up): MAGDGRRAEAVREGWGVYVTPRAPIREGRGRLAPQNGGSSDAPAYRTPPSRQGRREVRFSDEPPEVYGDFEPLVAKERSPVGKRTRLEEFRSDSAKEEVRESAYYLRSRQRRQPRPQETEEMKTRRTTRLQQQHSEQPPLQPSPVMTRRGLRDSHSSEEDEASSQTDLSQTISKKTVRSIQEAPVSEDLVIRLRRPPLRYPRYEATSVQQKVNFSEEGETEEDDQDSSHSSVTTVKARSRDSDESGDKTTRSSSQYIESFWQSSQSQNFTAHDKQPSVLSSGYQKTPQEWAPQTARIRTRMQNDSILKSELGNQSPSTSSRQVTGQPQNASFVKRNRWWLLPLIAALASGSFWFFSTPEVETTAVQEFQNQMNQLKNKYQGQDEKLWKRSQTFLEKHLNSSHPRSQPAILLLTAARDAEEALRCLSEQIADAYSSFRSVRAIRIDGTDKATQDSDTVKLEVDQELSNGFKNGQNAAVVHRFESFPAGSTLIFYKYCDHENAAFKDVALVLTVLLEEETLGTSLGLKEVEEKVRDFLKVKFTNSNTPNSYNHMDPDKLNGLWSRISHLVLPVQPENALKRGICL
# [20] = target: Alpha-bungarotoxin (Bungarus multicinctus) (UniProt P60615); experiment: compounds binding labelled alpha-BTX control protein – biochemical, small-molecule microarray, Alexa647 label, 635/667 nm fluorescence, artefact control for SMM control protein annotation, profiling panel (AID 1117); conditions: alpha-BTX-A647 binding fluorescence, higher = more signal
# Alpha-bungarotoxin (Bungarus multicinctus), sequence (P60615 whole entry, looked up): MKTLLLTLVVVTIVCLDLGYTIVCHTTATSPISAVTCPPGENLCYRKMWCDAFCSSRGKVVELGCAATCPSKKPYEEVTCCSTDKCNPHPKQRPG
SMILES,composite z-score [1],composite z-score [2],composite z-score [3],z-score [4],composite z-score [5],composite z-score [6],composite z-score [7],composite z-score [8],composite z-score [9],composite z-score [10],composite z-score [11],z-score [12],composite z-score [13],composite z-score [14],composite z-score [15],composite z-score [16],composite z-score [17],composite z-score [18],composite z-score [19],composite z-score [20]
COc1ccc([Si](C)(C)[C@H]2[C@H](CCO)O[C@@]3(C(=O)N(Cc4ccccc4)c4ccc(N5C(=O)c6ccccc6Oc6ccccc65)cc43)[C@@H]2C)cc1,0.365,-0.167,-0.123,-0.916 (inactive),0.0351,-0.512,-0.124,-0.734,0.0449,0.201,0.647,-4.49,-0.358,0.425,0.773,0.0431,0.213,0.195,0.323,0.178
C[C@@]12COC[C@]13C=C(Br)[C@H](C2)[C@@]1(CO1)C3=O,-0.363,-0.101,0.262,-0.374 (inactive),-0.732,-1.02,-0.886,-0.449,-0.614,0.701,-2.3,-2.64,-0.777,-0.66,-0.691,-0.176,-0.214,-0.256,-1.17,-0.455
CCOC(=O)C[C@H]1[C@H](OC(=O)c2ccc(-c3ccccc3)cc2)[C@@H](NC(=O)Cc2ccc(OC)cc2)c2cc(OCCCO)ccc2N1C(=O)Cc1ccc(OC)cc1,0.064,0.288,0.723,-0.0344 (inactive),0.244,-0.602,0.0599,-0.0955,-0.276,0.38,0.102,-0.261,-0.0069,0.655,0.767,-0.0114,0.0952,0.0759,0.456,0.913
C=C(COC)/C(=C/C[C@@H](OC(C)=O)c1ccc(CO)o1)c1cc(C(=O)OC)ccc1OC,0.403,-0.138,-0.0929,0.36 (inactive),1.17,0.0212,-0.725,-0.185,-0.305,1.08,0.531,-1.45,-0.0379,-0.177,-0.9,-0.096,0.479,0.184,-0.315,0.202
COC(=O)C(CC#Cc1ccc2c(c1)[C@]1(C(=O)N2)[C@H](c2ccc(OCCO)cc2)N2[C@H](c3ccccc3)[C@H](c3ccccc3)OC(=O)[C@H]2[C@@H]1C(=O)N1CCN(c2ncccn2)CC1)C(=O)OC,1.35,0.841,0.782,0.0768 (inactive),1.14,1.32,0.331,1.37,0.982,0.53,0.233,-1.49,1.28,1.48,0.43,-0.0286,0.214,-0.889,1.2,1.3
COC(=O)[C@@]1(Cc2ccccc2)[C@H]2c3cc(C(=O)N(C)C)n(CCn4cc([N+](=O)[O-])nc4C)c3C[C@H]2CN1C(=O)c1ccccc1,1.72,-0.262,0.436,-0.106 (inactive),0.937,0.793,0.355,0.444,0.0356,0.581,1.15,-0.347,0.0356,0.437,0.361,0.0162,0.0952,0.576,2.83,0.413
CCOC(=O)C[C@H]1[C@H](OC(=O)c2ccc(C(=O)c3ccccc3)cc2)[C@@H](NC(=O)CC(C)C)c2cc(OCCCO)ccc2N1C(=O)Cc1ccc(OC)cc1,0.0092,0.393,0.671,-0.441 (inactive),0.197,0.231,-0.204,0.261,0.276,0.829,1.1,-2.05,0.142,1.19,0.263,-0.0852,-0.238,0.0437,0.812,0.118
CCCCC(=C=CC[C@H](O)c1ccc(OCCO)cc1)C[C@H](O)COCc1ccccc1,1.07,-0.221,-0.0323,-0.639 (inactive),0.793,-0.171,-0.304,-0.603,-0.259,1.12,0.383,-1.77,-0.233,-0.567,-0.377,-0.0685,0.14,-0.0168,0.941,0.134
CN(C)CCCCNC(=O)[C@H]1C[C@H]2C(=O)N[C@@H](CCCC[N+](C)(C)C)C(=O)N2[C@H]1c1ccc(O)cc1,1.26,-0.209,-0.328,-1.48 (inactive),-0.937,-0.55,-0.327,-0.205,0.357,0.0643,-1.55,-0.027,-0.0658,-0.0691,-0.441,-0.208,-0.2,-0.253,-0.511,0.15
C=C(/C(=C/C[C@H](OC(=O)c1ccncc1)c1cccc(OCCO)c1)c1cnc2ccccc2c1)C(C)C,0.411,-0.0011,0.454,-1.46 (inactive),1.47,1.18,0.539,1.51,0.739,1.68,0.589,-4.47,0.67,0.127,-0.412,-0.0236,-0.0011,0.0215,2.85,3.56
C=CCC(OC(C)=O)[C@@H]1[C@@H](N(Cc2cccc3ccccc23)C(=O)c2ccc(-c3ccccc3)cc2)c2cc(OCCCO)ccc2N1C(=O)c1ccc(-c2ccccc2)cc1 (stereo not given in full),0.122,0.508,0.75,-0.698 (inactive),-0.221,-0.0259,-0.151,0.143,-0.242,0.967,0.635,-0.681,0.385,0.603,1.16,-0.0819,0.0899,0.355,0.35,0.439

# Source: PubChem BioAssay
